hNpr1 antagonist – Natriuretic polypeptide receptor (hNpr1) antagonism - Primary qHTS | Atrial natriuretic peptide receptor 1 (Homo sapiens), P16066 | HEK293 hNpr1 GloSensor cGMP, ANP-stimulated luminescence | Potency, µM (series often up to 46.3 µM), inactives show top-dose activity change, negative = inhibition, hits mostly inhibitors | actives 1.6% (n = 76,000) | AID 1347048, 2019; calls by dose curve; note: nearly all actives have a fitted effect of over 60% in size
Target sequence (P16066 whole entry, looked up): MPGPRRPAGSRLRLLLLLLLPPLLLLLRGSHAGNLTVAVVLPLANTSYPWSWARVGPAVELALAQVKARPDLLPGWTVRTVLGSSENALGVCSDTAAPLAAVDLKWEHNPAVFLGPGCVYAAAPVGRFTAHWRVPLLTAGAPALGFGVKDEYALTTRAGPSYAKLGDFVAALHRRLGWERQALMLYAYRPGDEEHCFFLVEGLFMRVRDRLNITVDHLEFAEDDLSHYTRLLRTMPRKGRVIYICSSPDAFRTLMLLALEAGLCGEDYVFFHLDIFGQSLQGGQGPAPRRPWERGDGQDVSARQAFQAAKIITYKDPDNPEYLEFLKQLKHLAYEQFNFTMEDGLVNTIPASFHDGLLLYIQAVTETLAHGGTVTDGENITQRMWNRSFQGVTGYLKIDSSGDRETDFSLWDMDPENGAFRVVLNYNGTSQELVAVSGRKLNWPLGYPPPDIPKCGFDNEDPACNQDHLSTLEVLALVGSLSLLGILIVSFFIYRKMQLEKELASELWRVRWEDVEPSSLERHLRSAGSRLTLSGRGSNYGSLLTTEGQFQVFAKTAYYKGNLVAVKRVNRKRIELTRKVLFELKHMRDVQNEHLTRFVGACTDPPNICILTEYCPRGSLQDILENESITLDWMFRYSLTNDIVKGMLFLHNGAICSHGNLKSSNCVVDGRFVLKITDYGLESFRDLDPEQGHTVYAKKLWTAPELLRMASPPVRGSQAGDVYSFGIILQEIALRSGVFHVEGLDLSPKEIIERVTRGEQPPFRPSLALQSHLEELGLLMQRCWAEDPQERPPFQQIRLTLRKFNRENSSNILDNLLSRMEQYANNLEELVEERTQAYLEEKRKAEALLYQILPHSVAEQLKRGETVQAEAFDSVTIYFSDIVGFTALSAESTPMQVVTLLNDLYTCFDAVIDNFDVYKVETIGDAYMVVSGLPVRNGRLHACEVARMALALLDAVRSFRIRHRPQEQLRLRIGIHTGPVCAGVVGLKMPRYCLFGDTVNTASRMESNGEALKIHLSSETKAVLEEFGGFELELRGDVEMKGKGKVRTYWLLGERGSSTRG
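Compound pre-incubated 30 min at room temperature on GloSensor-loaded HEK293 cells stably carrying hNpr1 and the pGS-40F cGMP biosensor. Stimulation uses hNppA at 0.1 nM final; luminescence is taken at baseline and 20 min post-agonist.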
NIH3T3 tox – Cytotoxic Profiling in NIH 3T3 Cell Line of Diverse Libraries Using Quantitative High-Throughput Screening; actives 4.3% (n = 94,000); Potency, µM (top dose mostly 96.7 µM), inactives show at the top dose activity change, negative = cytotoxicity, usual class: inhibitors; AID 1345082, 2018; NIH 3T3 viability, CellTiter-Glo ATP luminescence, 48-72 h; note: nearly all actives have a fitted effect of over 55% in size
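Mouse fibroblast NIH 3T3 cells, 400 per well, received compound via pintool and were incubated for 48 or 72 hr prior to CellTiter-Glo ATP luminescence measurement.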
HEK293 tox – Cytotoxic Profiling in HEK 293 Cell Line of Diverse Libraries Using Quantitative High-Throughput Screening; HEK 293 viability, ATP luminescence (CellTiter-Glo), 48-72 h; Potency, µM (top dose mostly 115 µM), for the others: at the highest dose activity change, negative = cytotoxicity, most hits filed as inhibitors; actives 6.6% (n = 94,000); note: nearly all actives have a fitted effect of over 60% in size
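Viability of HEK 293 cells, plated at 250 cells/well, was judged by cellular ATP after compound treatment for 48 or 72 hr. Luminescence was imaged 10 min after CellTiter-Glo addition at room temperature.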
FLuc inh – Firefly luciferase inhibition profiling of diverse chemical library using quantitative high-throughput screening. Luciferin 4-monooxygenase (Photinus pyralis), P08659. Potency, µM (highest dose often 115 µM), most hits filed as inhibitors. purified P. pyralis luciferase, luminescence, biochemical. actives 2.5% (n = 76,000). AID 1347043, 2019; note: nearly all actives have a fitted effect of over 65% in size
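Luminescence read by CCD imager after adding enzyme (10nM final) to wells holding compound, titrated in qHTS. Substrates 10uM each D-luciferin and ATP; buffer 50mM Tris acetate pH 7.5, 10mM Mg acetate, Tween-20, BSA.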
* hit, by the source's call; i = inactive; ? = inconclusive; . = no result shown; [ ] = remark or other dose. Shown are actives, neighbours in structure and some others; about 11% of the full set was active somewhere. Unless noted, calls come from the whole dose curve; as a rule, active = well fitted curve in the direction sought with a large enough effect; inconclusive = small, poorly fitted or top-dose-only effect, or another doubt; inactive = no such curve, though single readings can be large; an effect the other way counts as inactive or inconclusive. % is set by controls: 0 for no effect and ±100 for the full control effect; potency is the fitted concentration of half-maximal effect.

SMILES	hNpr1 antagonist	NIH3T3 tox	HEK293 tox	FLuc inh
Cc1nn(-c2ccc(C(F)(F)F)cc2)c(C)c1[C@@H]1C=C[C@@H](NC(=O)c2ccc(N(C)C)cc2)C1	-14.2%	?	?	?
Cn1ncc2c(C(=O)NCC3CCCCC3)cc(-c3ccccc3F)nc21	.	-22.5%	?	.
O=C(c1ccc(-c2cncnc2)cc1)N1CCC(C(=O)N2CCCCC2)CC1	.	-13.0%	-4.6%	.
CC1(C)[C@H](Cc2cc(COc3ccccc3)on2)C[C@@H]1NC1CCC1	2.8%[70.6 µM]	31.6µM*	35.5µM*	i
COc1ccccc1-c1nc(C(=O)NCc2ccc3c(c2)OCO3)n2ccccc12	0.0%	?	-8.5%	i
Cc1noc([C@H]2CCN(S(=O)(=O)Cc3ccccc3)C[C@H]2NC(=O)C2CC2)n1	.	-5.1%	i	.
COc1ncccc1-c1nc(-c2c(C)noc2C)cc2cc(CN(C)C)oc12	-3.1%[70.6 µM]	?	-24.8%[172 µM]	i
Cc1sc2ccn(C)c(=O)c2c1C(=O)N1CCN(c2ccc(Cl)cc2)CC1	-10.6%	-14.6%	79.4µM*	i
CCCCn1c(=O)c(C(=O)N2CCN(C(=O)Cc3ccc(OC)cc3)CC2)nc2cccnc21	.	-20.7%	-6.7%	.
Cc1ccc(C)c(-c2cc3c(=O)n(CCNC(=O)c4ccccc4Cl)ccn3n2)c1	-17.8%	35.5µM*	44.7µM*	i
COc1ccccc1-c1cccc(C(=O)N2CCN(C(=O)c3ccc(Cl)cc3)CC2)c1	.	31.6µM*	?	.
Cn1ccc2c(C(=O)NCc3cccnc3)nc(-c3cnn(Cc4ccccc4)c3)cc21	-12.7%[70.6 µM]	?	63.1µM*	i
COC(=O)CNC(=O)c1cn2cc(-c3ccc(OC)cc3)sc2n1	.	?	-23.7%[172 µM]	.
Cc1noc(C)c1[S+](=O)([O-])N1CCN(CCn2nc3n(c2=O)CCCC3)CC1	.	-4.3%	-20.8%	.
CC1(C(=O)N2CCC(c3ccccc3)CC2)CCc2cnc(Nc3ccncc3)nc21 (centres undefined)	?	?	70.8µM*	i
O=C1COc2ccc(-c3ccncc3)nc2CN1Cc1ccc(C(F)(F)F)cc1	-6.8%[70.6 µM]	?	79.4µM*	i
O=C(NC1CCCc2c1[nH]c1ccc(Cl)cc21)c1ccco1 (centres undefined)	-7.8%	?	-83.7%	i
N#Cc1ccc(CN2CCC3(CC2)CNC(=O)c2ccccc2O3)cc1	.	-35.5%	?	.
CCn1ncc(NC(=O)Cn2ncc3cc(-c4cccc(F)c4F)ccc32)n1	?	-54.0%	-66.8%	?
Cc1noc(C)c1[S+](=O)([O-])N1CCC(C(=O)C2CCC(N3Cc4cccn4C3=O)CC2)CC1 (centres undefined)	.	-13.5%	0.7%	.
CN(Cc1ccccc1)C(=O)C1(c2ccc(NC(=O)C3CC3)cc2)CCCCC1	-20.3%	?	35.5µM*	i
Fc1ccc(Nc2cnc3ccc(N4CCOCC4)nn23)cc1F	-0.1%[70.6 µM]	?	?	i
O=c1cc(-c2ccccn2)oc2c(Nc3cccnc3)nccc12	3.8%[70.6 µM]	11.2µM*	?	i
COCCOCc1nc(C2CCCCN2S(=O)(=O)Cc2ccccc2)no1 (centres undefined)	.	-20.8%	-3.1%	.
COc1ccc(Nc2cnc3ccc(N4CCOCC4)nn23)cn1	-1.0%[70.6 µM]	?	?	i
O=C(C1CCOCC1)N1CC(CNc2ccccc2)C2(C1)CN(c1ccccc1)C2 (centres undefined)	-0.3%[70.6 µM]	?	?	i
CS(=O)(=O)Nc1ccc(C2(C(=O)NCc3ccccc3Cl)CCCCC2)cc1	-17.8%	35.5µM*	?	i
